In all, about 310,000 compounds went through this assay and about 14,000 (4.5%) showed an effect of 50% or more. Effects have a minus sign here. The sample holds strong results, similar compounds and a random draw of the others, so the mix is not that of the screen.
What follows are compounds tested against human ether-à-go-go-related gene (hERG) potassium channel (human, UniProt Q12809) (assay: primary screen, population patch clamp on CHO cells stably expressing hERG; higher = less effect of the substance).
Sequence of human ether-à-go-go-related gene (hERG) potassium channel (Q12809 whole entry, looked up): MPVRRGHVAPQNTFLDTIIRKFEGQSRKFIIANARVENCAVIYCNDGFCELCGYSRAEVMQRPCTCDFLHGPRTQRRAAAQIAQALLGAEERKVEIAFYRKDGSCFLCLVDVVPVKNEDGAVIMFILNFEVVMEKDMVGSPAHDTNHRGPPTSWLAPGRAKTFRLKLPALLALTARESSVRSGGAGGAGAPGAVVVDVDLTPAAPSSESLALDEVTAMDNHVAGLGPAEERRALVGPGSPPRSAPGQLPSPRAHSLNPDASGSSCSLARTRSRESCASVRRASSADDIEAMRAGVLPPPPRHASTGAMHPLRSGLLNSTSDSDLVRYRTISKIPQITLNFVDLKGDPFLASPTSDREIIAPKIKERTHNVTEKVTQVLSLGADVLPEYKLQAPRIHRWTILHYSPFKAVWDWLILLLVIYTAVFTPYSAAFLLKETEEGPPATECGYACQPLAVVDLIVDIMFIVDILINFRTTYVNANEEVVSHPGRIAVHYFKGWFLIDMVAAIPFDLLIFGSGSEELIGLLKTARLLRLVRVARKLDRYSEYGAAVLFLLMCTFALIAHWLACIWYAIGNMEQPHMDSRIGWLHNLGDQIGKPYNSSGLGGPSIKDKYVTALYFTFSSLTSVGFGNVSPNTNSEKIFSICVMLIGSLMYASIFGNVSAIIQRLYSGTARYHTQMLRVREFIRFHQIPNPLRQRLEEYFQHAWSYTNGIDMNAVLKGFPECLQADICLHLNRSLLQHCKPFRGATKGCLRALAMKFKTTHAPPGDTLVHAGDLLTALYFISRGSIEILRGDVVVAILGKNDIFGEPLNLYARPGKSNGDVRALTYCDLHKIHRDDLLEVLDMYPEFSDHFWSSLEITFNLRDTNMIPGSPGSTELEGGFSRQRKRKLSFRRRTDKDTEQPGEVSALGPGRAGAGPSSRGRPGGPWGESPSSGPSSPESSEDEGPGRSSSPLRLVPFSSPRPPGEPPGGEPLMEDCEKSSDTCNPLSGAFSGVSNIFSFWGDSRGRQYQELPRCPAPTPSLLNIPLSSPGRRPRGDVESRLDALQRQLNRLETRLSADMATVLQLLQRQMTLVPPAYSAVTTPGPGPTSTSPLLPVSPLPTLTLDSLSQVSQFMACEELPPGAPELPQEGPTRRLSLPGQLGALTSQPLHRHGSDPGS
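Also: peak tail current of the secondary pulse compared with the same well before compound.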

| SMILES | hERG current change (%, negative = inhibition) at 10uM |
| --- | --- |
| COc1ccc2[nH]c3c(=O)n(/N=C/c4ccc(OC)c(CN5CCCC5)c4)c(C)nc3c2c1 | -45.3% |
| CSCCCNC(=O)c1ccc(OC2CCN(C(=O)c3cccnc3)CC2)cc1 | -11.4% |
| COc1ccc(C)cc1S(=O)(=O)N1CCCC(C(=O)NC2CC2)C1 (centres unmarked) | -0.49% |
| Cc1cc(C(=O)Nc2ccccc2Cl)c2ccccc2n1 | -2.16% |
| CCc1ccc(CN2CCC(n3nccc3NC(=O)C3CCCC3)CC2)cc1 | -76.3% |
| C=C1CC[C@@]2(O)[C@H]3Cc4ccc(O)c5c4[C@@]2(CCN3CC2CC2)[C@H]1O5 | -2.73% |
| C[C@H](NC(=O)N1CCn2c1nc1ccccc12)C(=O)NCc1ccc(F)cc1 | -29.6% |
| O=C(CCS(=O)(=O)c1cccc2nonc12)Nc1ccc(Br)cc1 | 7.91% |
| COc1ccc(N2CCN(C(=O)CSc3ccccc3)CC2)cc1 | 4.44% |
| O=C(NC(=S)N1CCOCC1)c1cc2ccccc2o1 | 12.7% |
| CCOc1ccc(NC(=O)C(C)Oc2ccc(C#N)cc2)cc1S(=O)(=O)N1CCCC1 (centres unmarked) | -62.1% |
| Cc1ccc(CN2CCN(C(=O)CCN3C(=O)c4ccccc4C3=O)CC2)cc1 | -55.4% |
| Cl.OC(COc1ccc(Cl)cc1)CN1CCN(c2ccccc2)CC1 (centres unmarked) | -29.7% |
| CCOc1ncccc1C(=O)NC(C)CCc1ccccc1 (centres unmarked) | -6.92% |
| O=C(Cc1cccs1)NNC(=S)NC(=O)c1ccc(F)c(F)c1 | 12.2% |
| O=C1C2CCCCN2C(=O)N1CCCCN1CCN(c2cccc(Br)c2)CC1 (centres unmarked) | -61.4% |
| CCCc1cc(=O)[nH]c(SCC(=O)c2c(N)n(C3CC3)c(=O)[nH]c2=O)n1 | 6.85% |
| CC(C)CN(C(=O)c1ccc([N+](=O)[O-])s1)c1c(N)n(Cc2ccccc2)c(=O)[nH]c1=O | 10.3% |
| CC(C)Cn1c(N)c(C(=O)COC(=O)C2CC(=O)N(c3ccc4c(c3)OCCO4)C2)c(=O)n(C)c1=O (centres unmarked) | -52.6% |

| SMILES | hERG current change (%, negative = inhibition) at 10uM |
| --- | --- |
| O=C(Nc1ccccc1)C1CCN(S(=O)(=O)c2cccs2)CC1 | -16.4% |
| CCOc1ccc2[nH]c3c(N4CCC5(CC4)OCCO5)ncnc3c2c1 | 5.84% |
| CCN(Cc1ccccc1)C(=O)c1cccc(S(=O)(=O)N2CCN(c3ccc(F)cc3)CC2)c1 | -47.2% |
| Cc1ccc(SCC(=O)Nc2ccc(N3CCOCC3)cc2)c(C)c1 | 10.5% |
| CCc1cccc(C)c1NC(=O)CSc1nc2ccc(N3C(=O)c4ccccc4C3=O)cc2s1 | 4.44% |
| CC(=O)Nc1ccc(S(=O)(=O)NCC2CCC(C(=O)N3CCCCCC3)CC2)cc1 (centres unmarked) | 5.67% |
| O=[N+]([O-])c1ccc(NCc2ccc(Cl)cc2)nc1 | 0.977% |
| CC1(c2ccc(OC(F)F)cc2)NC(=O)N(CC(=O)Nc2ccc(OC(F)F)cc2)C1=O (centres unmarked) | -94.9% |
| COC(=O)C1=C(c2ccc(OC(F)(F)F)cc2)C[C@@H]2CC[C@H]1N2C(=O)N1CCCC1 | -47.9% |
| N#Cc1c(Cl)nsc1NCCN1CCOCC1 | 15.4% |
| CCC(=O)Nc1cccc(C(=O)/C=C/c2ccc(F)cc2)c1 | -69.1% |
| Cc1ccc(-n2nc3c(=O)n(C(C)C(=O)NCc4ccccc4Cl)nc(C)c3c2C)cc1 (centres unmarked) | -35.5% |
| CCOC(=O)c1c(C)nc(C)c(C(=O)OCC)c1-c1ccc(Br)cc1 | -29.7% |
| CCC(=O)c1ccc(OCC(=O)NCC2COc3ccccc3O2)cc1 (centres unmarked) | -25.5% |
| COc1ccc(C(=O)OCC(=O)N(C)C2CCS(=O)(=O)C2)cc1S(=O)(=O)N(C)Cc1ccccc1 (centres unmarked) | -15.7% |
| CC(C)(C)CN1CCN(Cc2nc(-c3ccc(F)cc3)cs2)CC1CCO (centres unmarked) | -62.5% |
| COc1ccc(C2/C(=C(/O)c3ccc(C)cc3)C(=O)C(=O)N2C)cc1 (centres unmarked) | -2.36% |
| O=C(N/N=C/c1cccnc1)c1ccccc1OCc1cccc(Br)c1 | -17.1% |
| COc1ccc(NC(=O)CCCc2ccc(OC)c(C)c2)cc1 | 3.93% |

| SMILES | hERG current change (%, negative = inhibition) at 10uM |
| --- | --- |
| COC(=O)c1sc(NC(=O)CSc2nnc(Cn3nnc4ccccc43)n2C)nc1C | 23.9% |
| CCC(=O)c1ccc(N2CCCCCC2)c(F)c1 | 4.04% |
| CCCOc1ccc(C(=O)CCN2CCCCC2)cc1.Cl | -31.6% |
| Clc1ccc(SCCOCCN2CCCCC2)cc1.O=C(O)C(=O)O | -82% |
| O=C(c1ccc2ncsc2c1)N1CCCCC1 | 17.9% |
| Cn1c(=O)n(C)c2cc([N+](=O)[O-])c(N3CCN(S(=O)(=O)c4ccccc4)CC3)cc21 | -8.67% |
| Cc1cccc(NC(=O)c2cc(C)nc3ccccc23)c1 | 14.7% |
| C/C(=N\NC(=O)CN1CCCCC1)c1cccc([N+](=O)[O-])c1 | -25.9% |
| COCCN(CCOC)S(=O)(=O)c1ccc(C(=O)Nc2nc(C)c(C(C)=O)s2)cc1 | 13% |
| O=C(COc1ccccc1)N1CCN(CCN2C(=O)c3cccc4cccc(c34)C2=O)CC1 | -8.43% |
| Cl.c1ccc(COc2cccc(CNCc3ccccn3)c2)cc1 | -45.2% |
| CC(C)=CCN1CCN(CCCc2ccccc2)CC1CCO (centres unmarked) | -26.8% |
| COc1cc(OC)cc(-c2nnc(SCc3cccc(C(=O)O)c3)o2)c1 | 8.29% |
| COc1ccccc1C1C=C(c2ccc(Cl)cc2)Nc2nc(N3C(=O)CCC3=O)nn21 (centres unmarked) | -32.8% |
| COc1ccc2oc(=O)cc(CN3CCOCC3)c2c1 | 18.3% |
| Cc1ccccc1C(=O)N1CCN=C1SCc1ccc([N+](=O)[O-])cc1 | -63.6% |
| CCc1ccc(OCC(O)CN2CCN(c3ccccn3)CC2)cc1.Cl (centres unmarked) | -67.4% |
| Cc1nn(-c2ccccc2)c(N2CCCC2)c1/C=C1\N=C(c2ccccc2)OC1=O | 11.7% |
